# High-throughput results from PubChem BioAssay.
# Only some compounds are listed: those with a hit (about 1.2% of all), similar ones and a draw of the others.
# MsrA act: activators of bovine methionine sulfoxide reductase A | purified bovine MsrA, absorbance read-out | activation, % at 10.6 µM | actives 0.3% (n = 360,000) | AID 602163; in the data active means activation above about 7.5%;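 further: 0% = vehicle and 100% = reference activator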
# MsrA inh: inhibits bovine methionine sulfoxide reductase A; purified bovine MsrA, absorbance read-out; inhibition, % at 15.5 µM; actives 0.75% (n = 360,000); AID 651718;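 further: 0% = vehicle wells with enzyme and 100% = reference inhibitor wells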
# NPR2 activator: GC-B (human) receptor activation | P20594 | actives 0.11% (n = 370,000) | HEK293-GC-B cells, CNP EC30, cGMP TR-FRET; 0% at EC30 CNP, 100% saturating CNP | AID 1920062 | activation, % at 10 µM;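 active means activation at 10 µM reaching about 35% in either raw or pattern-adjusted values, limit read from the data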
# Target sequence (P20594 whole entry, looked up): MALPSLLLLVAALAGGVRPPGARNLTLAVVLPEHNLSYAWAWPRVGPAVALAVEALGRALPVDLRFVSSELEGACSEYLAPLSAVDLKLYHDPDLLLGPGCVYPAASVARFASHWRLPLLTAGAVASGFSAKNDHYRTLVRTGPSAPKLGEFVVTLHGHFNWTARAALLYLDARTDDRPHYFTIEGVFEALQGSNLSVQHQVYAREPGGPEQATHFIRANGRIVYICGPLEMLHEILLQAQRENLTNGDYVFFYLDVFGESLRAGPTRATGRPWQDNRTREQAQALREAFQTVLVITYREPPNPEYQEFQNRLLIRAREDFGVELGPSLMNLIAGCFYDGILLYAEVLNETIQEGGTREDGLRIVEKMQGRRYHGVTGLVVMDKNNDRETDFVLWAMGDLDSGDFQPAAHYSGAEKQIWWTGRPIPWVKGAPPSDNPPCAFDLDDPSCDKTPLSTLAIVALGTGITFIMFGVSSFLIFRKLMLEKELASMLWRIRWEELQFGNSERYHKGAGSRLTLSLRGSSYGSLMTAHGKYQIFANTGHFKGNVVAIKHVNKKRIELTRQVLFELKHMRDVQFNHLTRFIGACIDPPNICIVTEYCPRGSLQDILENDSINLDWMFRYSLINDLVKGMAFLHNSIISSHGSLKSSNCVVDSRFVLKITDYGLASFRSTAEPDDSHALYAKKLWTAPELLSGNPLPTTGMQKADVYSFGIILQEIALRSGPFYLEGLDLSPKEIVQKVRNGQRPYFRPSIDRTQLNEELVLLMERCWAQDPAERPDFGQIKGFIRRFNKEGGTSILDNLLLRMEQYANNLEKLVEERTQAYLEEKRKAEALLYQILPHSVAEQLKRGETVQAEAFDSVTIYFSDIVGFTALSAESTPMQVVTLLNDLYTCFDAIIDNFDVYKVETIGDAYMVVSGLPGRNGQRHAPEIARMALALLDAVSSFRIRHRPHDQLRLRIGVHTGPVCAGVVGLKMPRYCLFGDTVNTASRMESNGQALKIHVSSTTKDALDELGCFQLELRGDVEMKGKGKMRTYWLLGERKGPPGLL
# GC-A act: GC-A (human) enzyme activation. P16066. actives 0.14% (n = 370,000). HEK293 GC-A cells, cGMP TR-FRET, EC30 ANP; 0% at EC30 ANP, 100% saturating ANP. AID 1671463. activation, % at 10 µM; in the data active means activation above about 40%
# MsrA conf: confirmation of bovine MsrA inhibitors; shares compounds with MsrA inh; purified bovine MsrA, absorbance read-out; inhibition, % at 15.5 µM; actives 41% (n = 2,300); AID 651822;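 further: coupled to thioredoxin reductase with NADPH and selenocystamine and DMSO as substrate; 0% = vehicle only and 100% = full effect of reference inhibitor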
# Active calls of the source: *; nt = no result given. Unless noted, no stated cut-off is given here; in the data, active means inhibition above about 4.5%; inactive means the rest.
SMILES,MsrA act,MsrA inh,NPR2 activator,GC-A act,MsrA conf
C=CCSc1nc2sc3c(c2c(=O)n1-c1ccccc1)CCN(C)C3,0,4.9*,-1,14,1
COC(=O)[C@H](C(C)C)N1Cc2nnn(Cc3ccccc3)c2C=CS1(=O)=O,nt,nt,-7,3,nt
CCOC(=O)c1sc(N)c(C(=O)Nc2ccccc2)c1C,-4,4.8*,-3,6,2
CCC(=O)Nc1ccc2c(c1)C(=O)N(C)[C@@H]1CC[C@@H](CC(=O)NCc3ccc(OC)cc3)O[C@H]1CO2,nt,nt,4,3,nt
COc1ccc(/C=C/C(=O)Nc2cc(=O)n(C)c(=O)n2C)cc1,-14,5.0*,-1,1,4
O=[N+]([O-])c1c(Nc2ccccc2O)cc(N2CCOCC2)c2nonc12,-6,18*,19,14,24*
COc1ccc(-c2nnc(SCC(=O)NN=C/C=C\c3ccco3)n2-c2ccc(OC)cc2)cc1,nt,nt,-4,-12,nt
Cc1ccccc1Cn1cc(COC(=O)N(C)Cc2ccccc2)nn1,nt,nt,8,4,nt
COc1cc(C(=O)NN=Cc2ccc(N(C)C)cc2)cc(OC)c1OC,-5,5.1*,-11,-6,5.1*
COC(=O)c1sc(=S)n(-c2ccccc2OC)c1N,-1,2,-2,0,nt
Cc1ccc(Nc2ccc(C(F)(F)F)cc2[N+](=O)[O-])cc1,-3,10.0*,2,-1,17*
CN(C)c1ccc(/C=N/NC(=O)c2cccc(N3CCCC3=O)c2)cc1,-5,7.2*,-7,-10,7.0*
O=C1C(Cl)=C(NCCc2ccccc2)C(=O)c2ccccc21,1,0,-4,4,nt
CC1(Cc2ccc(Cl)cc2)C(=O)Nc2ccc(S(=O)(=O)NC3CCCCC3)cc21 (configuration not stated),-1,1,-3,-5,nt
O=C(NNC(=S)NC(=O)c1ccccc1[N+](=O)[O-])c1ccccc1Cl,-1,2,3,-2,nt
CN(C)c1ccc(/C=N/NC(=O)c2ccc3c(c2)OCO3)cc1,-5,6.9*,-4,-10,5.5*
Cc1ccc(/C=N\NC(=O)c2ccc3c(c2)OCO3)o1,-8,4.9*,-5,2,5.4*
COc1ccc(C(=O)N/C(=C\c2cccc3ccccc23)C(=O)NCCc2c[nH]c3ccccc23)cc1OC,-1,5.0*,4,-2,1
Cc1cc(NC(=O)/C(C#N)=C/c2ccco2)n(-c2ccccc2)n1,-4,8.7*,0,-2,4
O=C(N/N=C/c1ccc([N+](=O)[O-])o1)c1ccc2c(c1)OCO2,-2,2,4,1,nt
CCCCCN1CCCCC(NC(=O)Cc2ccccc2)C1=O (configuration not stated),nt,nt,7,2,nt
Cc1cccc(NC(=S)NC(=O)/C=C/c2ccco2)c1,-5,25*,-1,-10,1
Cn1c(N)c(S(=O)(=O)NCc2ccccc2)c(=O)n(C)c1=O,-4,0,1,0,nt
Cc1cccc(OC[C@@H](O)CN2CCC(C(O)(c3ccccc3)c3ccccc3)CC2)c1,nt,nt,-11,-14,nt
CC1(C)Cc2c(sc(NC(=O)c3ccco3)c2C(=O)O)CO1,-3,4.7*,2,2,3
SMILES,MsrA act,MsrA inh,NPR2 activator,GC-A act,MsrA conf
COc1ccc(C(=O)NCCc2c[nH]c3ccccc23)cc1OC,-3,1,3,-1,nt
Cc1ccc(C(=O)N/N=C/c2ccc3c(c2)OCO3)o1,-7,5.8*,-4,-4,5.7*
Cc1ccc(/C=N/NC(=O)c2cccc([N+](=O)[O-])c2)o1,-3,5.2*,2,-1,4.9*
CCOC(=O)c1sc(N)c(C(=O)OCC)c1C,-3,1,1,2,nt
O=C(NN=Cc1ccc2c(c1)OCO2)NN=Cc1ccc2c(c1)OCO2,-4,3,6,-4,nt
Cn1c(NC(=O)/C=C/c2ccccc2)cc(=O)n(C)c1=O,-8,4,-5,10,nt
CCCCN1CCN(C(=O)c2cn(C(C)c3ccccc3)nn2)CC1 (configuration not stated),nt,nt,-3,-1,nt
Cn1cc([N+](=O)[O-])c(C(=O)N/N=C/c2ccc3c(c2)OCO3)n1,-3,4.9*,-12,-7,3
Cc1ccccc1C1CCC2(CC1)CCN(CC[C@@H](O)c1ccccc1)C2=O (some centres not stated),nt,nt,-8,-2,nt
C/C(=N\Nc1ccc(C(F)(F)F)cc1[N+](=O)[O-])C1CC1,-3,9.2*,-8,-2,8.8*
COc1cccc(/C=N/NC(=O)c2cccc(N3CCCC3=O)c2)c1,-3,-1,2,-5,nt
